ChEMBL document CHEMBL3988442, “University of Dundee, Small-Polar-MMV Screening Library” (2021)

organism: Homo sapiens; assay: To identify inhibition of the IFN signalling (Jak-Stat) pathway via expression of an eGFP reporter gene under the control of an IFN-stimulated response element (ISRE) containing MxA promoter.; type: functional; parameters: scale not given: direction of the effect not stated beside the values; details: 30 µM

| SMILES | Percent Effect |
| --- | --- |
| Cn1c(Cn2ccnc2)nnc1C1CCN(C(=O)C2(C)CC2)CC1 | 17% |
| O=C(c1cnn(-c2ccccc2F)c1)N1CCN(CCO)CC1 | -20% |
| O=C(NCCCn1cccn1)C1(c2ccc(Br)cc2)CC1 | 8.94% |
| COCCC(=O)N1CCC2(CN(Cc3ccc(OC)c(F)c3)C2)C1 | -17.9% |
| O=C(c1cccc(S(=O)(=O)NCCCc2ccco2)c1)N1CCOCC1 | -5.12% |
| CC(=O)N1CCN(Cc2csc(-c3cnn(C)c3)n2)CC1 | 3.43% |
| Cc1cnn(CCNCC(=O)NCc2ccccc2)c1 | -25% |
| CCCc1cc(NC2CCc3ncnn3C2)n2ncnc2n1 (stereo not given) | 17.2% |
| CC(C)Sc1ncccc1C(=O)NCc1ccc(CS(C)(=O)=O)cc1 | 18.1% |
| CCc1nnc2n1CCN(Cc1ccc3c(c1)OCCO3)C2 | 28.3% |
| Cc1ccc(CN2CC[C@H]3OCC[C@@H](C(=O)NC4CC4)[C@@H]3C2)o1 | 11.3% |
| Cc1nc(C)n(C2CCCN(C(=O)CCc3ccncc3)C2)n1 (stereo not given) | 0.916% |
| CCOC[C@H]1CC[C@H]2[C@H](CCN2C(=O)c2ccncc2F)O1 | -17.8% |
| Cc1ccc(C(=O)NCC2(O)CCOCC2)cc1Br | 19% |
| N#Cc1cn(C2CC2)c(=O)n(CC(O)c2ccc(OC(F)F)cc2)c1=O (stereo not given) | 3.44% |
| O=C(CCc1nc2cccnc2[nH]1)Nc1cccnc1 | -1.85% |
| c1cnnc(NCC2CN(Cc3cccc4c3OCCO4)CCO2)c1 (stereo not given) | 18.6% |
| Cc1cc(N2CCN(Cc3ccc(-c4cc[nH]n4)o3)CC2)cc(C)n1 | 9.15% |
| COc1ccnc(N2CCN(C(=O)CN3CCCC3=O)CC2)n1 | 2.97% |
| N#Cc1ccnc(N2CCN(Cc3cccc(F)c3)CC2)c1 | 4.37% |

| SMILES | Percent Effect |
| --- | --- |
| O=C(C(CNCc1ccsc1)c1ccccc1)N1CCOCC1 (stereo not given) | -32.4% |
| O=C(CCOc1cccc(F)c1)N1CCCC(n2cncn2)C1 (stereo not given) | 2.52% |
| Cc1nc(C)n(CC2CCCCN2CCCS(=O)(=O)N(C)C)n1 (stereo not given) | 4.05% |
| CCOC(C)c1nc(CN2CCNCC2)cs1 (stereo not given) | 14.6% |
| CC1CCCN(CCNC(=O)c2cncnc2C(C)C)C1 (stereo not given) | -15.9% |
| CC(C)NC(=O)c1sccc1N(C)S(=O)(=O)c1ccc(Cl)cc1 | 22.6% |
| Cc1cc(C)n(C2CCCN(C(=O)c3cnc4onc(C)c4c3)C2)n1 (stereo not given) | 38.1% |
| O=C(CCc1nc2cccnc2[nH]1)NCc1cccnc1 | 9.81% |
| CSCCC(=O)N1CCCC1c1ccsc1 (stereo not given) | 30.2% |
| COc1c(C)cnc(CSc2nnc(C)s2)c1C | 6.59% |
| CCOc1cc(C)nc(N2CCN(C(=O)c3ccc[nH]3)CC2)n1 | 22.2% |
| CC(C)NC(=O)N1CCC(n2ccc(C(F)(F)F)n2)CC1 | -13.8% |
| CC(C)c1nnc2n1CCN(CCCS(=O)(=O)c1ccccc1)C2 | 0.936% |
| Cc1cnn(CC2CN(Cc3nnc(C4CC4)o3)CCO2)c1 (stereo not given) | 8.17% |
| CC(NC(=O)NCCCNS(C)(=O)=O)c1ccncc1 (stereo not given) | -9.13% |
| CS(=O)(=O)CCC(=O)NC1(c2cccc(Br)c2)CC1 | -3.85% |
| Cc1cc(CN2CCN(C(=O)c3sccc3C(C)C)CC2)no1 | 5.54% |
| CC(=O)Nc1ccc(-n2ccc3nc(N4CCCC4)ncc3c2=O)cc1 | -5.51% |
| Cc1nc(C)n(CC2CCCN2CCc2cccs2)n1 (stereo not given) | 10.2% |
| Cc1nn(C)c(C)c1C1CCCN1C(=O)c1ccc(CN(C)C)cc1 (stereo not given) | 11.4% |
